D3 ag: agonists of human D3 dopamine receptor; 410,000 tested, 0.58% active; D3R DiscoveRx beta-arrestin cells, luminescence, 90 min; P35462; max activation, %; in the data active = max activation above about 30%; note: 0% is about no effect
Target sequence (P35462 whole entry, looked up): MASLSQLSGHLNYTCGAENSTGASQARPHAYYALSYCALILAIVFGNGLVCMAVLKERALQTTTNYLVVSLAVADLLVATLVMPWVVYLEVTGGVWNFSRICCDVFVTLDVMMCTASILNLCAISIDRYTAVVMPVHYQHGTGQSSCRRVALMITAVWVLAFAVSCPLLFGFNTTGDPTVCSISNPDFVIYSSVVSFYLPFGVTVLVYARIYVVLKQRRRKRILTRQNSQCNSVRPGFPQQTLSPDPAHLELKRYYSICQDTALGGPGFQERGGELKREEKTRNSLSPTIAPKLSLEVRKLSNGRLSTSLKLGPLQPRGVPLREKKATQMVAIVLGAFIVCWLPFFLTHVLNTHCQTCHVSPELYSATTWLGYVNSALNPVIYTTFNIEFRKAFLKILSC
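Agonist-mode cell screen: cells plated at 1500/well and incubated overnight at 37 °C, then exposed to library compounds for 90 min at 37 °C. Detection reagent was added for 30–60 min at room temperature, and luminescence was read.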
KB-3-1 tox: KB-3-1 parental cell cytotoxicity; Potency, µM (doses to about 46.1 µM), usual class: cytotoxic; 400,000 tested, 1.4% active; KB-3-1 viability, CellTiter-Glo ATP luminescence, 72 h; AID 1347075; note: potency is the fitted concentration of half-maximal effect; % is set by controls: 0 for no effect and ±100 for the full control effect; nearly all actives have a fitted effect of over 60% in size
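Multi-concentration cytotoxicity screen in KB-3-1 cells grown in DMEM lacking phenol red with 10% FBS. After 72 h at 37 °C with compound, ATP-dependent luminescence was recorded.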
DRD3 antagonist: antagonists of human D3 dopamine receptor; P35462; D3R cells, DiscoveRx beta-arrestin luminescence, antagonist mode; hits give low values; max response, negative = inhibition, %; 360,000 tested, 2.5% active; AID 652054; in the data active = max response below about -50%; inconclusive = no clear call, values can overlap the other calls; note: % is set by controls: 0 for no effect and ±100 for the full control effect
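Cells plated overnight at 1500 cells/well, then exposed to library compounds with dopamine controls for 90 minutes at 37 degrees C. DiscoveRx reagent added for 30–60 minutes at room temperature; luminescence read, quantitative HTS format.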
MCF10A rerep: inducers of DNA re-replication in MCF 10A breast cells | MCF 10A DNA re-replication, Hoechst nuclear intensity, 48 h | Potency, µM (doses to about 46.1 µM), for inactives: at the top dose activity, positive = re-replication, most hits filed as activators | 350,000 tested, 2.9% active; note: potency is the fitted concentration of half-maximal effect; % of control where 0% means no effect; nearly all actives have a fitted effect of over 50% in size
KB-V1 cytotox: KB-V1 MDR subline cytotoxicity; KB-V1 MDR cells viability, CellTiter-Glo, 72 h; Potency, µM (highest dose often 46.1 µM), hits mostly cytotoxic; 400,000 tested, 3.4% active; note: potency is the fitted concentration of half-maximal effect; % is set by controls: 0 for no effect and ±100 for the full control effect; nearly all actives have a fitted effect of over 60% in size
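Cytotoxicity toward P-gp-expressing KB-V1 cells was determined as loss of CellTiter-Glo luminescence after 72 h at 37 degrees C. Compounds were tested in quantitative HTS format across a concentration range, with curves fitted to normalized data.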
SW480 rereplic: DNA re-replication induction in SW480 cells | 340,000 tested, 1.8% active | SW480 DNA re-replication, Hoechst DNA content imaging, 48 h | Potency, µM (doses to about 46.1 µM), without a hit: top-dose re-replication activation, usual class: activators; note: potency is the fitted concentration of half-maximal effect; % of control where 0% means no effect; nearly all actives have a fitted effect of over 55% in size
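SW480 cells exposed to compounds for 48 hr at 37 C, 5% CO2, then Hoechst-stained 40 min. Nuclear DNA content imaged by fluorescence scanning (405 nm excitation, 500-530 nm emission); re-replication scored as increased high-intensity nuclei.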
* marks the source's active call; other numbers are inactive results; i = inactive; ? = inconclusive; / = no result given; ! = a repeat was not active. An excerpt weighted towards active compounds, which were near 8.9% of everything screened. Unless noted, calls come from the whole dose curve; as a rule, active = well fitted curve in the direction sought with a large enough effect; inconclusive = small, poorly fitted or top-dose-only effect, or another doubt; inactive = no such curve, though single readings can be large; an effect the other way counts as inactive or inconclusive.

SMILES | D3 ag | KB-3-1 tox | DRD3 antagonist | MCF10A rerep | KB-V1 cytotox | SW480 rereplic
COc1cccc(NC(=S)N(CCCN2CCOCC2)C(C)c2cc3ccccc3o2)c1 (stereo unspecified) | -20 | i | -55* | 4% | ? | -16%
COc1cc(-c2noc(C)c2C#Cc2ccccn2)cc(OC)c1OC | 19 | 0.58µM*! | 46 | ? | 1.3µM*! | 3.7µM*
CN(c1ccccc1)S(=O)(=O)c1cccc(C(=O)NNC(=O)c2ccccc2)c1 | 9 | 21µM* | -9 | 10% | 15µM* | -3%
CCOC(=O)N1CCN(CCC(=O)c2ccc(Cl)cc2)CC1 | -4 | 21µM* | 7 | ? | ? | ?
C=CCNC(=O)/C(C#N)=C/c1c(N2CCN(c3cccc(Cl)c3)CC2)nc2c(C)cccn2c1=O | -33 | i | -59* | 21µM* | ? | 4%
COc1cc(CN2CC(=O)N(c3ccc(C)c(C)c3)C2=S)cc(OC)c1OC | 3 | ? | 49 | 24% | 16µM* | ?
COc1ccc(CCN(Cc2ccccn2)C(=S)Nc2ccc(C)cc2)cc1OC | -14 | ? | 7 | 10% | 23µM* | -1%
Cc1cc(C)n(CCc2nc3c4ccccc4nc(N4CCN(c5cccc(C)c5C)CC4)n3n2)n1 | -1 | i | / | / | i | /
COc1ccc(Br)cc1CNC(=O)c1cc(=O)[nH]c2ccc(S(=O)(=O)N3CCCCC3C)cc12 (stereo unspecified) | -22 | / | / | / | / | /
CCOC(=O)c1cocc1C(=O)O | -1 | i | 11 | 0% | ? | -5%
COc1ccc(-c2onc3ccc(C(=O)/C=C/N(C)C)cc23)cc1 | -9 | ? | 4 | 18µM* | ? | 16µM*
CO/N=C(\C(=O)N[C@@H]1C(=O)N2C(C(=O)O)=C(CSC(=O)c3ccco3)CS[C@H]12)c1csc(N)n1 | -5 | / | / | / | / | /
Cc1ccc2oc(=O)c3cnn(CC(=O)Nc4ccc(Br)cc4C)c3c2c1 | 1 | i | / | / | i | /
COc1ccc(Nc2ncnc3onc(C)c23)cc1Cl | -4 | i | / | / | ? | /
NC(=O)[C@@H]1CCCN1C(=O)[C@H](Cc1cnc[nH]1)NC(=O)[C@@H]1CCC(=O)N1 | 6 | / | / | 2% | / | -11%
CNC[C@H](CC1CCCCC1)NC[C@H](CO)NCCc1cccc(C(F)(F)F)c1 | -35 | ? | -84* | ? | i | ?
O=C(O)CSc1c2c(nc3cc(C(=O)Nc4ccc(F)c(Cl)c4)ccc13)CCC2 | -5 | i | / | / | i | /
NS(=O)(=O)c1ccc(-c2ccc(/C=C3\NC(=S)NC3=O)o2)cc1 | 43* | i | 2 | 25% | i | 3%
CCn1c(C)cc(/C=C2\NC(=O)N(Cc3ccc(Cl)cc3)C2=O)c1C | 12 | i | -6 | ? | i | 14µM*
CCN1CCC(C(=O)NC(c2ccc(F)cc2)c2ncccc2C)CC1 (stereo unspecified) | -15 | i | ? | / | i | /
COc1ccc(C(=O)NCCN2C(=O)S/C(=C\c3cccnc3)C2=O)c(OC)c1OC | 3 | i | 7 | 23% | 15µM* | 1%
CCOc1ccc(S(=O)(=O)NCC(c2ccco2)S(=O)(=O)c2ccc(C)cc2)cc1 (stereo unspecified) | 6 | / | / | / | / | /
O=[N+]([O-])c1ccc(CN2CCCCCC2)s1 | -8 | 23µM* | -7 | 13% | ? | ?
COc1ccc(N2CCN(C(=O)c3ccc(Oc4ccc(C(F)(F)F)cn4)cc3)CC2)cc1 | -9 | ? | 27 | 5% | ? | 1%
CC(=O)N1CCC(N(Cc2ccco2)C(=O)Nc2cccc(C)c2)CC1 | -15 | i | / | / | ? | /
SMILES | D3 ag | KB-3-1 tox | DRD3 antagonist | MCF10A rerep | KB-V1 cytotox | SW480 rereplic
COc1ccc(/C(C)=N/NC(=O)CNC(=O)c2ccco2)c(OC)c1 | 5 | i | 3 | 3% | i | -3%
CCOC(=O)Cn1c(=O)n(CC2CCCO2)c2nc(-c3ccc(OCC)cc3)nc(C(N)=O)c21 (stereo unspecified) | -1 | i | / | / | i | /
Cn1c(=O)c(=O)n(C)c2cc(S(=O)(=O)Nc3ccc(Cl)c(C(F)(F)F)c3)ccc21 | -13 | / | / | / | / | /
COc1ccc(N2CC(C(=O)N3CCCC(C)C3)CC2=O)cc1 (stereo unspecified) | -1 | i | 10 | 3% | i | 18µM*
Cc1ncc(COCc2ccccc2)c(CO)c1OCc1ccccc1 | 4 | i | 3 | 12% | 18µM* | -3%
O=C(CN1CCN(S(=O)(=O)c2ccc(Br)cc2)CC1)Nc1ccc(F)cc1F | -1 | i | -51* | 1% | i | 2%
COc1cc(S(=O)(=O)N2CCOCC2)ccc1NC(=O)COC(=O)CC12CC3CC(CC(C3)C1)C2 | -6 | i | -53* | 13% | ? | 1%
COc1cc2c(NC3CCN(C)CC3)nc(N3CCCN(C)CC3)nc2cc1OCCCC(C)C | / | ? | / | / | i | /
Nc1c[n+](N2CCOCC2)no1 | 9 | / | / | / | / | /
Nc1sc(Cc2ccccc2)cc1C(=O)c1c(-c2ccccc2)[nH]c2ccccc12 | 1 | 5.8µM* | -18 | / | 13µM* | /
COc1cc(/C=C/c2cc[n+](C)cc2)ccc1OCC(=O)Nc1ccccc1 | 1 | i | -24 | 7% | ? | 18µM*
Cc1noc(/C=C/c2ccco2)c1S(=O)(=O)N1CCC(C(=O)N2CCc3ccccc3C2)CC1 | 0 | ? | ? | 18µM* | i | ?
C=CCOC(=O)c1cn(CC)c2nc(C)ccc2c1=O | 6 | i | -4 | -7% | i | -6%
Cc1cccc(NC(=O)COc2cccc3c2CCN(C)C3=O)c1C | 0 | i | 2 | 0% | ? | -3%
COc1cccc(Cn2cnc(-c3ccccc3OC)c2C2CC2)c1 | 6 | ? | 29 | / | 18µM* | /
Cc1cc(-c2nn(-c3ccccc3F)cc2CN2CCCC(CO)C2)c(C)s1 (stereo unspecified) | -4 | i | -53* | 5% | i | 16%
COC(=O)c1ccc2c(=O)n(CCN3CCOCC3)c(SCC(=O)Nc3ccc(C)cc3)nc2c1 | -13 | i | 4 | -3% | i | -2%
Nc1cc(S(=O)(=O)N2CCCCC2)ccc1N1CCCCC1 | 5 | ? | 16 | 4% | 18µM* | -3%
COc1ccc(Cl)cc1N1C(=O)/C(=C\c2sccc2C)N=C1SCC(=O)NC1CC1 | 9 | i | -18 | -3% | 21µM* | 10%
Cc1ccc(CN2CCC(C)(Oc3cccc(Cl)c3)C2)cc1 (stereo unspecified) | -22 | i | -103* | / | i | /
COc1ccccc1CNC(=O)C1CCN(S(=O)(=O)c2ccc3[nH]c(=O)ccc3c2)CC1 | 1 | i | / | / | i | /
COc1ccc(OCc2nnc3n2N=C(c2ccccc2)CS3)cc1 | / | i | / | / | i | /
O=c1[nH]c(-c2ccccn2)nc(C(F)(F)F)c1Br | -9 | ? | -30 | 18µM* | i | 10µM*

Bioassay records from PubChem.
